These results are taken from PubChem BioAssay (NCATS).

Inconclusive results are not listed. The source made the active and inactive calls. Calls come from the whole dose curve; as a rule, active = well fitted inhibition curve with a large enough effect in the signal ratio, with a control signal flat (not every such curve was filed as active); inconclusive = small, poorly fitted or top-dose-only effect, or effect the other way, or a change in a side signal; inactive = no such curve, though single readings can be large or run the other way; the % refers to the signal ratio.
% is set by controls: 0 for no effect and ±100 for the full control effect.

Retinoic acid receptor RXR-alpha (Homo sapiens), sequence (P19793 whole entry, looked up): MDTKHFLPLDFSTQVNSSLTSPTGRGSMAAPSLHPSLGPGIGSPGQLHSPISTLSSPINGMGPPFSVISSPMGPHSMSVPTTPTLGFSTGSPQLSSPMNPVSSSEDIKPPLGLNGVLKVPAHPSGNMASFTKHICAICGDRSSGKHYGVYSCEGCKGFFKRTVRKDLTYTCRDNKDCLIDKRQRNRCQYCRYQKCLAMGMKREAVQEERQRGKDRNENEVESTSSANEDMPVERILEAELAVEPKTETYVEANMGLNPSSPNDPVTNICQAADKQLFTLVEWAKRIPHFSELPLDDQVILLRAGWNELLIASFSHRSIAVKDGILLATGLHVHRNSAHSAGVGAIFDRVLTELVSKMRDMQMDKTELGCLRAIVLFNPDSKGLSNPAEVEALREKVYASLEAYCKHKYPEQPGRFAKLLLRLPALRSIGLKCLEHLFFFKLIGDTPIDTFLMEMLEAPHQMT

This test concerns the target Retinoic acid receptor RXR-alpha (Homo sapiens) (UniProt P19793). The test can be described thus: qHTS assay for small molecule antagonists of retinoid X receptor alpha signaling (AID 588546). Conditions: HEK293T RXRa-UAS-bla, beta-lactamase ratio, antagonist mode. The text has this: NIH Chemical Genomics Center [NCGC] U.S. Environmental Protection Agency [EPA] National Institutes of Environmental Health Sciences [NIEHS] National Toxicology Program [NTP] NCGC Assay Overview The Retinoid X receptor (RXR), a nuclear hormone receptor is expressed in liver, spleen, placenta, epidermis, central nervous system. These receptors are able to form homo and heterodimers with other nuclear receptors and due to this heterodimerizing ability, RXR functions as master regulators producing diverse physiological effects. Three subtypes of RXR exist; alpha, beta and gamma. Retinoid X receptor alpha (RXR-alpha) has potential roles in metabolic signaling pathways, skin alopecia, dermal cysts, cardiac development, insulin sensitization etc. Therefore screening environmental chemicals on RXR-alpha signaling can be used for the studies focused on such therapeutic applications.
NCGC Assay Protocol Summary Using a beta-lactamase reporter-gene under control of Retinoid X receptor--alpha (RXR-alpha) response element, a cell-based assay [GeneBLAzer (RXR-alpha -UAS-bla assay developed by Invitrogen] was used to measure RXR-alpha ligands signaling. GeneBLAzer RXR-alpha -UAS-bla HEK293T cells were used with assay medium containing 2% charcoal-stripped FBS. The assay was performed in clear bottom black Greiner 1536-well plates. Library compounds were measured for their ability to inhibit the reporter gene activity. Compounds were screened in a titration series in 1536-well format. The fluorescence intensity (405 nm excitation, 460/530 nm emission) was measured using an EnVision plate reader. Data was normalized relative to 9-cis-retinoic acid control (500 nM, 100%), and DMSO only wells (basal, 0%). Concentration-response titration points for each compound were fitted to the Hill equation yielding concentrations of half-maximal inhibition (IC50) and maximal response (efficacy) values. qHTS protocol for RXR-alpha beta-lactamase assay in antagonist mode [Step] [Parameter] [Value] [Description] 1. Reagent; 5 uL; 2500 cells/well 2. Incubation; 37 C for 4 hrs 3. Compounds; 23 nL; 0.59 nM to 92 uM 4. Controls (DMSO); 23 nL 5. Agonist (Stimulator); 1uL; 9-cis-retinoic acid at 500 nM and 100 nM final concentrations 6. Incubation; 37 C for 18 hrs 7. Detection reagent; 1 uL of CCF4-dye 8. Incubation; RT for 2 hrs 9. Detection; Fluorescence; Envision plate reader
As for `CS(=O)(=O)c1cc(C(F)(F)F)ccc1C(=O)c1cnoc1C1CC1`, the max response is -4.05% (inactive).
With `Clc1ccc([C@@]2(Cn3cncn3)C[C@@H](Br)CO2)c(Cl)c1`, the max response was -32.6% (inactive).
For `Cc1cnc(C2=NC(C)(C(C)C)C(=O)N2)c(C(=O)O)c1` (stereo not given), the max response was 9.76% (inactive).
`ClCc1ccccc1Cl`: the max response was 0.106% (inactive).
For the molecule `COc1cnc(OC)n2nc(NS(=O)(=O)c3c(OCC(F)F)cccc3C(F)(F)F)nc12`, the max response was -13.9% (inactive).
Turning to `O=C(O)C(F)(F)C(F)(F)C(F)(F)C(F)(F)C(F)(F)F`, the max response is -23% (inactive).
Turning to `CCOC1Oc2ccc(OS(C)(=O)=O)cc2C1(C)C` (stereo not given), the max response is -7.44% (inactive).
`CSc1nnc(C(C)(C)C)c(=O)n1N`: the max response is 6.64% (inactive).
The same measure, in the same setting: the same measure for `COC(=O)/C=C(\C)OP(=O)(OC)OC`: -10.3% (inactive); for `O=c1[nH]c2ccccc2c(=O)o1`: -21.4% (inactive).
Same read-out and setting: to `O=C1NCCN1Cc1ccc(Cl)nc1` belongs -5.19% (inactive); to `Cc1c(F)c(F)c(COC(=O)C2C(/C=C(\Cl)C(F)(F)F)C2(C)C)c(F)c1F` (stereo not given), 12% (inactive); to `Clc1ccccc1-c1nnc(-c2ccccc2Cl)nn1`, -5.51% (inactive).
Still for that read-out and setting: the same measure for `C=C(C)CN(CC)c1c([N+](=O)[O-])cc(C(F)(F)F)cc1[N+](=O)[O-]`: 1.05% (inactive); for `c1cc(OCC2CO2)cc(OCC2CO2)c1` (stereo not given): 5.23% (inactive); for `COc1cc(OC)nc(Sc2cccc(Cl)c2C(=O)O)n1`: -5.7% (inactive).
For the molecule `Nc1ccccc1C(=O)OCCc1ccccc1`, the max response was -9.65% (inactive).
Still for that read-out and setting: the same measure for `COc1ccc(/C(=C/C(=O)N2CCOCC2)c2ccc(Cl)cc2)cc1OC`: -50.8% (inactive).
Take `CC1(C)CCC(Cc2ccc(Cl)cc2)C1(O)Cn1cncn1` (stereo not given): the max response is -14.3% (inactive).
For `O=[N+]([O-])c1cc(C(F)(F)F)cc([N+](=O)[O-])c1Cl`, the max response was 20% (inactive).
On the same count and under the same terms, the same measure for `CCCCC(CC)COC(=O)Cl` (stereo not given): -2.38% (inactive).
Consider `CS(=O)(=O)NC(=O)c1cc(Oc2ccc(C(F)(F)F)cc2Cl)ccc1[N+](=O)[O-]`, for which the max response is -2.65% (inactive).
As to `O=[N+]([O-])C(Br)Br`, the max response is 3.78% (inactive).
Still for that read-out and setting: to `CCCCCCCCCCCCCCC(Br)C(=O)O` (stereo not given) belongs -14.5% (inactive).
Turning to `CC1=NNC(=O)N(/N=C/c2cccnc2)C1`, the max response is -13.2% (inactive).
Consider `CC(C)N(C(=O)SCC(Cl)=C(Cl)Cl)C(C)C`, for which the max response is 10.8% (inactive).
For the molecule `CCC(C)c1cc([N+](=O)[O-])cc([N+](=O)[O-])c1O` (stereo not given), the max response was 15.9% (inactive).
Still for that read-out and setting: the same measure for `COP(=S)(OC)Oc1c(Cl)cc(C)cc1Cl`: -12.7% (inactive).
In the case of `C=CC(=O)OCC(CC)(COC(=O)C=C)COC(=O)C=C`, the Potency is 44.7 µM (active).
With `COP(=O)(NC(C)=O)SC` (stereo not given), the max response is -12.8% (inactive).
For `CCCCC(CC)CO[N+](=O)[O-]` (stereo not given), the max response is 3.31% (inactive).
Same read-out and setting: to `CNC(=O)Oc1cc(C)cc(C(C)C)c1` belongs -3.46% (inactive); to `CC(C)(C#N)N=NC(C)(C)C#N`, -0.927% (inactive); to `CC(C)(c1ccccc1)c1cc(-n2nc3ccccc3n2)c(O)c(C(C)(C)c2ccccc2)c1`, 0.796% (inactive).
As for `CCCCOC(=O)c1ccccc1C(=O)O`, the max response was 13.7% (inactive).
As to `CC(Oc1ccc(Cl)cc1Cl)C(=O)O` (stereo not given), the max response is 1.72% (inactive).
`CC(Oc1cc(Cl)c(Cl)cc1Cl)C(=O)O` (stereo not given): the max response is 1.54% (inactive).
For `CNC(=O)Oc1ccc(N(C)C)c(C)c1`, the max response is 7.08% (inactive).
Same read-out and setting: to `Cc1cc(Cl)ccc1N=CN(C)C` belongs -16.2% (inactive); to `CCC[CH2][Sn](=[O])[CH2]CCC`, -4.87% (inactive).
